Most compounds without a hit are left out; they make up all but 8.6% or so of the library.
LASV entry inh: qHTS for Inhibitors of binding or entry into cells for Lassa Virus; Lassa virus pseudotyped entry inhibition, cell-based qHTS; Potency, µM (doses to about 49.2 µM), most hits filed as inhibitors; hit rate 4.1% among 18,000
MARV entry inh: qHTS for Inhibitors of binding or entry into cells for Marburg Virus. Marburg virus pseudotype entry/binding inhibition, cell-based. Potency, µM (doses to about 49.2 µM), usual class: inhibitors. hit rate 6.5% among 18,000
A number is an active result; i = inactive; ? = inconclusive; nt = no result given; ! = not confirmed by another sample; [ ] = another dose, or the depositor's remark. Calls follow the shape of the full dose curve; tested in HEK293 cells.

SMILES | LASV entry inh | MARV entry inh
COC(=O)C1=C(C)NC(C)=C(C(=O)OCCNCc2ccccc2)C1c1cccc([N+](=O)[O-])c1 (stereo not drawn) | ? | 11.2µM
CN1CCN(CCC(=O)N2c3ccccc3Sc3ccc(C(F)(F)F)cc32)CC1 | ? | 16µM
CCc1cccc(N(C)C(N)=Nc2cccc3ccccc23)c1 | ? | 28µM
CC(C)C[C@@H]1NC(=O)[C@H](CCCN)NC(=O)[C@H](C(C)C)NC(=O)[C@@H]2CCCN2C(=O)[C@@H](Cc2ccccc2)NC(=O)[C@H](CC(C)C)NC(=O)[C@H](CCCN)NC(=O)[C@H](C(C)C)NC(=O)[C@@H]2CCCN2C(=O)[C@@H](Cc2ccccc2)NC1=O | 31.6µM | ?
C#C[C@@]1(OC(C)=O)CC[C@@H]2[C@@H]3CCC4=C[C@@H](OC(C)=O)CC[C@H]4[C@H]3CC[C@]21C | i | i
CC(=O)OC[C@H]1O[C@H](CC=NOCC[C@@H]2C=C[C@@H](OC(C)=O)[C@@H](COC(C)=O)O2)C=C[C@@H]1OC(C)=O | i[8.59 µM] | i[8.59 µM]
CC(=O)OC[C@H]1O[C@@H](n2ncc(=O)[nH]c2=O)[C@H](OC(C)=O)[C@@H]1OC(C)=O | 1.58µM | 2µM
CCN(CC)CCCC(C)Nc1cc(/C=C/c2ccccc2Cl)nc2cc(Cl)ccc12 (stereo not drawn) | ? | 15.8µM
CCN1C(=S)NC(c2ccccc2)C(C(=O)OC)=C1C (stereo not drawn) | i[8.59 µM] | i[8.59 µM]
CC(C)(C)OC(=O)N1CCC[C@@H]1C(O)(c1ccccc1)c1ccccc1 | i[8.59 µM] | i[8.59 µM]
CC(=O)OC[C@H]1O[C@H](C#Cc2ccc(F)cc2F)C=C[C@H]1OC(C)=O | i[8.59 µM] | i[8.59 µM]
COC(=O)CC=C[C@H](C)[C@@H](OCc1ccccc1Br)C(C)C | nt | i[8.59 µM]
CCOC(=O)CN1C(=O)NC(c2cccc(C(F)(F)F)c2)C(C(=O)OC)=C1C (stereo not drawn) | i[8.59 µM] | i[8.59 µM]
CC[C@H](C)[C@@H]1O[C@]2(CC[C@@H]1C)C[C@H]1C[C@H](CC=C(C)[C@@H](O[C@@H]3C[C@H](OC)[C@H](O[C@@H]4C[C@H](OC)[C@H](O)[C@H](C)O4)[C@H](C)O3)[C@@H](C)C=CC=C3CO[C@@H]4[C@@H](O)C(C)=C[C@@H](C(=O)O1)[C@]34O)O2 | i | ?
C[C@@H]1O[C@@H](O[C@H]2C[C@@H](O)[C@]3(CO)[C@H]4[C@H](O)C[C@]5(C)[C@@H](C6=CC(=O)OC6)CC[C@]5(O)[C@@H]4CC[C@]3(O)C2)[C@H](O)[C@H](O)[C@H]1O | 0.0316µM | ?
C=CCN1c2ccc(Br)cc2C(O)CS1(=O)=O (stereo not drawn) | i | ?
COc1cc(=O)n2c(c1C(=O)NCc1ccco1)CCN(C(=O)c1c(F)ccc(F)c1F)CC2 | i | i
CC12C=C(C=Cc3ccc(C(F)(F)F)cc3)C(C)(C1)C(c1ccc(C(F)(F)F)cc1)CC2=O (stereo not drawn) | i[8.59 µM] | i[8.59 µM]
Cc1nn(-c2ccc(F)cc2)c(C)c1CNC(=O)c1ccc(-n2cc(NC(=O)c3ccoc3)cn2)cc1 | i | i
COc1cc(C)c(NC(=O)CN(C)C)cc1Nc1nc(Nc2cccc(F)c2C(N)=O)c2cc[nH]c2n1 | ? | 0.79µM
Oc1ccc(Cl)c2cccnc12 | i | i
O=C1CCCC2=C1[C@H]1O[C@](c3ccsc3)(Cc3c1ccc1ccccc31)O2 | i[8.59 µM] | i[8.59 µM]
COC1=C(C(=O)c2ccccc2)C(=O)[C@@]2(CC=C(C)C)C[C@@H]([S+](=O)([O-])c3ccccc3)C(C)(C)[C@@]1(CC=C(C)C)C2=O | nt | i[8.59 µM]
COCc1ccc(CN2CCOc3ccc(C4=Cc5ccccc5C4)cc3C2)o1 | i | i
CN1CCN(CCCN2c3ccccc3Sc3ccccc32)CC1 | ? | 14µM
SMILES | LASV entry inh | MARV entry inh
Nc1nc(-c2ccccn2)c(-c2ccc3ncccc3n2)s1 | i | i
Oc1ccc2c3c1O[C@H]1c4[nH]c5c(c4C[C@@]4(O)[C@@H](C2)N(CC2CC2)CC[C@]314)C[C@]1(O)[C@H]2Cc3ccc(O)c4c3[C@@]1(CCN2CC1CC1)[C@@H]5O4 | i | i
CC(=O)Nc1c2sscc-2n(C)c1=O | 10µM | 11.2µM
CCOC(=O)NN=C1C[C@@H](O)[C@@H](O)[C@@H]2[C@H]3C(=O)N([C@@H](C)c4ccccc4)C(=O)[C@@H]3CC[C@@H]12 | i[8.59 µM] | i[8.59 µM]
CCN1C(=NCCCOC(C)C)NC(c2ccccc2)C(C(=O)OC)=C1C (stereo not drawn) | i[8.59 µM] | i[8.59 µM]
Cc1cc2c(c(=O)n1Cc1ccccc1)[C@H]1O[C@](CCCCN3C(=O)c4ccccc4C3=O)(Cc3cc(C#N)ccc31)O2 | i[8.59 µM] | ?
Cc1cc(C)n(-c2cccc(C(=O)NCC3Cc4cccc(-c5ccccn5)c4O3)c2)n1 (stereo not drawn) | i | i
O=c1oc2c(O)c(O)cc3c(=O)oc4c(O)c(O)cc1c4c23 | i | 1µM
CN(C)CCC=C1c2ccccc2C(C)(C)c2ccccc21 | 17.8µM | 4.47µM
CCc1cc2c(nc1CC)CCN(CCC(C)=NOCC[C@@H]1C=C[C@H](OC(C)=O)[C@@H](COC(C)=O)O1)C2 | i[8.59 µM] | ?
CCCCCC(=O)N1C[C@H](n2cc(COC(=O)c3ccccc3)nn2)[C@@H](O)C[C@H]1c1ccccc1 | i | ?
CC[C@H]1[C@@H]2C=C[C@@H]3[C@H]4C/C=C\C(=O)NCCC[C@@H]5NC(=O)C(=C5O)C(=O)CC[C@@H]4C[C@@H]3[C@H]2C[C@H]1C | 28µM | 14µM
O=C(c1cccs1)N1C[C@@H](n2cc(-c3ccc(F)cc3)nn2)[C@@H](O)C[C@@H]1c1ccc(Cl)cc1 | i | ?
COC(=O)[C@@H]1[C@@H](c2cccc(C(F)(F)F)c2)NC(=O)N(Cc2ccccc2)[C@@H]1C | i[8.59 µM] | i[8.59 µM]
COC(=O)[C@H](C)N1CC=CCOc2c(Cl)cc(Cl)cc2[S+]1(=O)[O-] | i | i
C#CCCCON=C1C[C@@H](O)[C@H](O)[C@H]2[C@@H]3C(=O)N(C4CCCCC4)C(=O)[C@@H]3CC[C@H]12 | i[8.59 µM] | ?
N#Cc1ccccc1OC[C@H](O)CNCCNC(=O)Nc1ccccc1 | i | i
F/C(COc1ccc2c(c1)[nH]c1ccccc12)=C1/CN2CCC1CC2 | ? | 12.6µM
COC(=O)CC=C1c2ccccc2[C@@H](OC)[C@@H]1C | i[8.59 µM] | i[8.59 µM]
CCCCCCN1C[C@@H](n2cc(COC(=O)c3ccccc3)nn2)[C@H](O)C[C@H]1c1ccc(Cl)cc1 | i | ?
Oc1ccc([C@H]2CNCc3c2ccc(O)c3O)cc1O | i | 6.31µM
CCOC(=O)CN1C(=O)CC(C[C@@H](O)C2C[C@@H](C)C[C@H](C)C2=O)CC1=O (stereo partly drawn) | i | i
COc1ccc(CC2c3cc(OC)c(OC)cc3CCN2C)cc1OC (stereo not drawn) | i | i
O=C(NCCN1CCOCC1)c1cnn(-c2nccc(-c3cc4ccccc4o3)n2)c1C1CC1 | i | i
CCCCCCCCCCCCCCOc1ccc(C(=O)O)o1 | 0.562µM | ?
SMILES | LASV entry inh | MARV entry inh
COc1cccc([C@H]2Oc3ccc(OC)cc3C(=NO[C@@H](C)c3cn([C@H](CO)Cc4ccccc4)nn3)[C@H]2O)c1 | i[8.59 µM] | i[8.59 µM]
CC(C)ON(C(C(=O)NO)C(C)C)S(=O)(=O)c1ccc(-c2ccccc2)cc1 (stereo not drawn) | 6.31µM | 6.31µM
c1ccc(C2NCCc3c2[nH]c2ccccc32)cc1 (stereo not drawn) | i[8.59 µM] | i[8.59 µM]
Oc1ccc([C@@H]2CNCCc3c2cc(O)c(O)c3Cl)cc1 | i | i
CCCOC(=O)c1ccc(O)cc1 | i | i
Cc1cc(O)c2c(c1)C(=O)c1cccc(O)c1C2=O | i | i

Screening data from PubChem.
